Compounds with a hit are over-represented: about 6.5% of the library has one in this group of screens.
Giardia killer: Giardia lamblia killing | Giardia lamblia trophozoite viability | activity change, % at 7.66 µM, hits read low | AID 540267 | hit rate 0.15% among 340,000; in the data active = activity change below about -80%; inconclusive = between about -30% and that limit;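 note: parasites exposed to compound for two days anaerobically before the ATP read; % is set by controls: 0 for no effect and ±100 for the full control effect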
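Trophozoites 100 cells/well + cpd; 48 hrs, 37 deg C, anaerobic. ATPLite 1-Step added, 15-30 min RT, luminescence read (ATP-based viability).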
IL1B secr inh: inflammasome signaling inhibition, IL-1 beta readout; THP-1 LPS/ATP IL-1B secretion, AlphaLISA, 16 h; hits give low values; hit rate 4.7% among 360,000; activity change, % at 57.5 µM; in the data active = activity change below about -50%; inconclusive = mostly about -30% to -49%; note: % is set by controls: 0 for no effect and ±100 for the full control effect
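Secreted IL-1B measured by AlphaLISA bead assay after 16 h compound exposure of THP-1 cells; compounds (final up to 57.5 uM) added 1 h before LPS (250 ng/mL) and ATP (1.25 mM) stimulation; lower signal means less secretion.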
TGFb SMAD3 inh: inhibitors of TGF-b signaling; hit rate 1.2% among 410,000; Potency, µM (doses to about 46.1 µM), inactives show at the highest dose activity, negative = inhibition, usual class: inhibitors; HepG2 CAGA-GFP TGF-b/SMAD3 reporter, GFP fluorescence, 18 h; TGF-beta stimulated, 500 pg/mL final; note: potency is the fitted concentration of half-maximal effect; % is set by controls: 0 for no effect and ±100 for the full control effect; nearly all actives have a fitted effect of over 65% in size
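Smad-responsive CAGA-GFP expression was quantified in HEPG2 cells exposed to compounds and 500 pg/mL final TGF-beta for 18 h at 37 degrees C; unstimulated wells defined full inhibition.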
HT1080 IDH1KD tx: HT-1080 IDH1 knockdown cell toxicity (counter line); Potency, µM (doses to about 46.1 µM), for inactives: at the highest dose activity, negative = toxicity, usual class: cytotoxic; hit rate 2% among 360,000; AID 686971; HT-1080 IDH1 knockdown viability, ATP luminescence, 48 h;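 note: potency is the fitted concentration of half-maximal effect; 0% = DMSO wells and -100% = cell-free medium wells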
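After a 2 h attachment period, IDH1KD HT-1080 cells took pin-transferred compound for 48 h at 37 °C; ATP-based luminescence after 10 min room-temperature reagent incubation reported viability.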
HepG2 tox: HepG2 cytotoxicity, counter-screen for TGF-b inhibitors; HepG2 CAGA-GFP viability, ATP luminescence, 18 h; Potency, µM (series often up to 46.1 µM), inactives show top-dose activity change, negative = cytotoxicity, usual class: cytotoxic; hit rate 0.76% among 410,000; note: potency is the fitted concentration of half-maximal effect
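CellTiter-Glo luminescence gave cytotoxicity after 18 hours at 37 degrees C. The cells were HepG2 CAGA-GFP in 1% FBS DMEM, stimulated with 500 pg/mL TGF-beta after compound addition. %Activity was normalised to no-cell wells (complete cell-killing) and DMSO (no toxicity), and curves were fitted and classified.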
HT1080-NT tox: kills 2HG-producing HT-1080-NT fibrosarcoma cells; HT-1080-NT fibrosarcoma viability, CellTiter-Glo ATP luminescence, 48 h; Potency, µM (highest dose often 46.1 µM), for the others: top-dose activity, negative = less viability, actives largely listed as cytotoxic; hit rate 1.6% among 360,000; AID 686970;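 note: NT is the 2HG producing partner of a matched IDH1 knockdown line; potency is the fitted concentration of half-maximal effect; 0% = DMSO-treated cells and -100% = media-only wells without cells; nearly all actives have a fitted effect of over 55% in size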
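HT-1080-NT fibrosarcoma cells (2HG-overproducing), 750 cells/well in RPMI with 5% FBS, dosed after 2 h and incubated 48 h at 37C. CellTiter-Glo luminescence normalized to DMSO and no-cell wells; concentration-response curves fitted and classed.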
Numbers without * were called inactive; ? = inconclusive; . = not tested or not shown; ! = not confirmed by another sample; [ ] = remark or other dose. Unless noted, calls come from the whole dose curve; as a rule, active = well fitted curve in the direction sought with a large enough effect; inconclusive = small, poorly fitted or top-dose-only effect, or another doubt; inactive = no such curve, though single readings can be large; an effect the other way counts as inactive or inconclusive.

SMILES	Giardia killer	IL1B secr inh	TGFb SMAD3 inh	HT1080 IDH1KD tx	HepG2 tox	HT1080-NT tox
CN(CC(=O)Nc1ccc(OC(F)(F)F)cc1)C(=O)Cc1c(Cl)cccc1Cl	2	-55*	-8%	-2%	-20%	-3%
O=C(c1ccc(COc2ccccc2Cl)o1)N1CCN(Cc2ccc3c(c2)OCO3)CC1	-7	-13	3%	?	-25%	?
CC1CN(C(=O)/C=C/c2ccc([N+](=O)[O-])s2)CC(C)O1 (stereo not drawn)	?	-23	?	?	10µM*	?
CCOc1cccc(C2C=C(c3ccc4c(c3)OCO4)NC(c3cccc(Br)c3)N2)c1O (stereo not drawn)	-5	.	?	.	-54%	.
Cc1c(C(=O)N2CCCCCC2(C)C(=O)NCC(C)C)oc2ccccc12 (stereo not drawn)	.	3	-1%	3%	-7%	-3%
COc1ccc(OCC(=O)Nc2ccc(NC(=O)c3ccccc3Cl)c(OC)c2)cc1	-10	?	0%	15%	0%	23%
C=CCn1c(O)c(N=O)c2ccccc21	12	?	13%	-2%	7%	5%
O=C(/C=C/c1ccccc1F)c1cccc([N+](=O)[O-])c1	-25	-9	?	-25%	14µM*	-13%
C=C1CCN(c2ccc(C(=O)NCc3ccc(C)cc3)cc2[N+](=O)[O-])CC1	5	-63*	-1%	0%	-12%	-4%
COc1ccccc1C/C(N)=N/OC(=O)c1ccc(C)c([N+](=O)[O-])c1	-11	9	-6%	10µM*	2%	-2%[9.24 µM]
CC(C)N1CCc2c(sc(NC(=O)c3ccco3)c2C(N)=O)C1	-12	?	0%	9%	8%	21%
CCOC(=O)N1CCN(Cc2nc(N)nc(Nc3ccc(Oc4ccccc4)cc3)n2)CC1	8	-27	?	?	-5%	16µM*
COCCCN(C(=O)Nc1ccc(C)c(C)c1)C(C)c1ccccn1 (stereo not drawn)	13	-7	5%	0%	1%	2%
CCOc1ccc2nc(N3CCCC(C(=O)NCCCN4C(C)CCCC4C)C3)sc2c1 (stereo not drawn)	-10	-70*	-3%	?	-30%	?
COc1ccc(C2=CC(c3ccc(F)cc3)n3ncc(C(=O)Nc4ccc(C)cc4)c3N2)cc1 (stereo not drawn)	.	.	?	.	-31%	.
COc1ccc(/C=C2/SC(=S)N(CCC(=O)N3CCN(C)CC3)C2=O)cc1	5	-84*	0%	-6%	0%	-2%
CC(C)c1nc2cc3ccccc3cc2[nH]1	19	-53*	1%	-18%	-35%	-4%
COc1ccc(-n2nc3c(N4CCC(C(=O)NCCc5ccccc5)CC4)nnc(C)c3c2C)cc1	.	.	-18%	.	10%	.
O=C(Nc1cc(Cl)ccc1N1CCCCC1)c1cccs1	-10	22	-10%	-3%	3%	4%
O=C(OCC(=O)N1CCOCC1)c1cnc(Cl)c(Cl)c1	-23	0	11%	6%	3%	6%
O=C(Nc1nc2c(s1)CN(Cc1ccccc1)CC2)C1CCC1	20	-11	7%	-1%	11µM*	-14%
O=C1C(Cc2ccccc2)Nc2ncnc(N3CCN(c4ccccc4)CC3)c2N1Cc1ccc(Cl)cc1 (stereo not drawn)	-11	-56*	-2%	-8%	-13%	-10%
COc1cc(C)c(C2NC(=O)c3ccccc3N2)cc1C (stereo not drawn)	-10	8	?	?	-31%	5.8µM*
Cc1c(C(=O)NCCSc2ccc(Cl)cc2)cccc1[N+](=O)[O-]	-14	-20	-9%	-11%	0%	-2%
COc1ccc(CCN2C(=O)CC(Cc3cccc(C)c3)C2=O)cc1OC (stereo not drawn)	5	14	7%	3%	1%	5%
SMILES	Giardia killer	IL1B secr inh	TGFb SMAD3 inh	HT1080 IDH1KD tx	HepG2 tox	HT1080-NT tox
O=C(CN1CCN(S(=O)(=O)c2ccc(Br)cc2)CC1)Nc1ccccc1F	-11	-14	-8%	4%	14µM*	11%
Cc1ncc(CO)c(/C=N/NC(=O)c2ccc(O)cc2)c1O	-5	0	-1%	17%	-11%	7%
CCOc1ccc(-c2nc(CSCC(=O)N3CCN(c4cccc(C(F)(F)F)c4)CC3)c(C)o2)cc1	.	.	?	.	-38%	.
COC(=O)c1ccccc1NC(=O)c1ccc(Cn2cc(Cl)cn2)o1	9	15	-1%	21µM*	-12%	?
COc1cc(-c2nc3cnccn3c2Nc2ccc(C(C)C)cc2)ccc1O	6	-81*	11µM*	?	11µM*!	?
NC(CO)c1csc(NC(=O)Nc2cccc(Cl)c2)n1 (stereo not drawn)	.	0	-4%	2%	1%	-20%
Cc1ccc(OCC(=O)Nc2ccc3c(c2)nc(CCN2CCCCC2)n3C)cc1	-21	-61*	5%	6%	-31%	12%
COc1ccc(-c2csc(N3CCN(c4cc(C)nc5ccccc45)CC3)n2)cc1OC	28	-101*	?	16µM*	11µM*	?
Cc1ccc(S(=O)(=O)N(C)C)cc1NC(=S)NC12CC3CC(CC(C3)C1)C2	-8	-20	?	-24%	-25%	-21%
CCCC(=O)Nc1ccc(C(=O)Nc2ccc([N+](=O)[O-])cc2OC)cc1	?	-15	-10%	1%	-7%	-11%
CCOC(=O)c1sc(N(Cc2ccccc2)C(=O)CCl)nc1C	-9	-101*	?	18µM*	-173%	?
N#CC1=C(N)Oc2n[nH]c(-c3ccccc3)c2C1c1cccnc1 (stereo not drawn)	-7	0	-9%	1%	-31%	0%
O=C(c1ccc([N+](=O)[O-])s1)N1CCc2ccccc21	?	-18	-15%	12%	-3%	9%
OC(CNC1CCCc2ccccc21)COc1c(Cl)cccc1Cl (stereo not drawn)	5	-101*	?	?	-39%	-20%
O=C(NC(c1ccc(-c2ccccc2)cc1)c1cnccn1)C1CCN(Cc2ccc(Cl)c(Cl)c2)CC1 (stereo not drawn)	.	-21	?	-4%	-35%	-10%
O=C(/C=C/c1c(Cl)cccc1Cl)Nc1ccncc1	-21	-60*	-22%	-1%	-40%	13%
CN1CCN(CC(=O)Nc2nc(-c3c[nH]c4ccccc34)cs2)CC1	4	-68*	-23%	21µM*	-7%	?
O=Cc1c(Cl)nc2ccccn2c1=O	-4	-99*	?	?	0.56µM*	?
Cc1c(C(=O)NCCSCc2ccco2)cccc1[N+](=O)[O-]	7	-18	-10%	12%	-2%	14%
CCOC(=O)N1CCN(C(=O)c2ccc(CSc3ccc(Cl)cc3)cc2)CC1	4	-80*	?	?	-5%	-25%

From PubChem BioAssay
